hERG WT inh: inhibitors of human wildtype KCNH2 potassium channel. activity change, % at 1.84 µM. 340,000 compounds, 0.37% hits. U2OS, BacMam KCNH2, thallium flux FluxOr; active compounds read low. Q12809;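 active = maximum activity change below -70%; inconclusive = maximum activity change between -70% and -50%; inactive = maximum activity change above -50%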
Target sequence (Q12809 whole entry, looked up): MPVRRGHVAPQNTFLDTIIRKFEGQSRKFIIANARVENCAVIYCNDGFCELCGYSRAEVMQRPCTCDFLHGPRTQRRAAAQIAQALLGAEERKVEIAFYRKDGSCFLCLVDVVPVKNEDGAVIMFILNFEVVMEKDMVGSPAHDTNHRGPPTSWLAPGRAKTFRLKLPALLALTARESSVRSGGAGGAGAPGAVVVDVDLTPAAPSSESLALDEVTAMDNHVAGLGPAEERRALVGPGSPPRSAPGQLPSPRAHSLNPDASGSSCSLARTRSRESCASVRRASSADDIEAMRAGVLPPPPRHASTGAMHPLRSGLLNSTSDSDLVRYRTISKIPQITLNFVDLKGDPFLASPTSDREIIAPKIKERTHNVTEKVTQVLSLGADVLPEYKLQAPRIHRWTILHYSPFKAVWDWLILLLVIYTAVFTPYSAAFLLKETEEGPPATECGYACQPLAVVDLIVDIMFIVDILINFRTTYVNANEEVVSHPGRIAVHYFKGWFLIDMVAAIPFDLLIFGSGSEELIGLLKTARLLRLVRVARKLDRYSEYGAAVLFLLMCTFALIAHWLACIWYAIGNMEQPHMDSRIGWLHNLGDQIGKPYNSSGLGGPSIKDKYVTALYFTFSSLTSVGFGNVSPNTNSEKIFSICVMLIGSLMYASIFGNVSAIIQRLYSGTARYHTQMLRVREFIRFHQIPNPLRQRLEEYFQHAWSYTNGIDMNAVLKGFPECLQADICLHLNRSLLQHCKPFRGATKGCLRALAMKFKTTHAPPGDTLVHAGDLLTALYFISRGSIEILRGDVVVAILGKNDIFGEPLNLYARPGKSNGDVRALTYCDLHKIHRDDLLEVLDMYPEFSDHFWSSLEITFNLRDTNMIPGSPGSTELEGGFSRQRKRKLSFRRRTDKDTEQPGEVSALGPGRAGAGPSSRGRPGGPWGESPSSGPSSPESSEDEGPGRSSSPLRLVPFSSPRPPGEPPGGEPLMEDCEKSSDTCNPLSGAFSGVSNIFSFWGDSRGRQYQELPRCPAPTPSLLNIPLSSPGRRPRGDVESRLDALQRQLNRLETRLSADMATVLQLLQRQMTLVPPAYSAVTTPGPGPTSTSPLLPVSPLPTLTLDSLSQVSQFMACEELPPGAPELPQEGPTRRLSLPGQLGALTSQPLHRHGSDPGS
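U2OS cells were transduced with wild-type KCNH2 virus (2.03 x 10^8 / mL) for 4 h at room temperature, then cultured overnight at 37 C. Thallium flux was read with FluxOr dye. Rate constants were normalized to DMSO controls.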
Giardia killer: Giardia lamblia killing. activity change, % at 7.66 µM, hits read low. 340,000 compounds, 0.15% hits. Giardia lamblia trophozoite viability; in the data active = activity change below about -80%; inconclusive = between about -30% and that limit;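 note: parasites exposed to compound for two days anaerobically before the ATP read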
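Anaerobic 48 hrs incubation at 37 deg C of 100 trophozoites/well with test compounds; ATPLite 1-Step luminescence, 15-30 min RT, reports cellular ATP as viability.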
KCNH2 3.1 block: inhibitors of human KCNH2 3.1 potassium channel isoform; 340,000 compounds, 0.95% hits; U2OS KCNH2 3.1, thallium flux FluxOr; active compounds read low; activity change, % (tested at about 1.8 µM);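 active = maximum activity change below -70%; inconclusive = maximum activity change from -70% to -50%; inactive = maximum activity change above -50%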;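 note: thallium influx rate constant from kinetic fluorescence after stimulation buffer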
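Thallium flux read-out: FluxOr dye with Red40 quencher in HBSS/HEPES, 45 min at RT. Rate constants from kinetic reads were normalized to positive and negative DMSO controls. Cells: U2OS virally expressing the 3.1 isoform.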
Coupling enz: coupling enzyme interference in Giardia aldolase counter-screen | activity change, negative = inhibition, % at 58.2 µM, hits read low | 290,000 compounds, 0.67% hits | coupling enzyme system counterscreen, AmpLite Red fluorescence | AID 2472; in the data active = activity change below about -30%
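Counterscreen of the coupled detection system alone, without aldolase: glyceraldehyde-3-phosphate coupling enzymes plus AmpLite Red readout. Compounds at 57.5 uM final, 10 min RT preincubation, 20 min RT reaction, fluorescence 525/598 nm.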
USP1 inh: blocks the human USP1/UAF1 deubiquitinase complex | AID 743255 | Potency, µM (doses to about 57.1 µM), actives largely listed as inhibitors | O94782 | 390,000 compounds, 0.23% hits | recombinant USP1/UAF1, Ub-Rhodamine cleavage fluorescence; active = well fitted inhibition curve with a large enough effect; inconclusive = small, poorly fitted or top-dose-only effect; inactive = no such curve, though single readings can be large or run the other way; note: nearly all actives have a fitted effect of over 60% in size
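Step one: compound is pinned into 1nM USP1/UAF1 in HEPES pH 7.8 buffer with TCEP. Step two: 15 min room-temperature incubation. Step three: Ub-Rho (150nM final) starts cleavage, tracked by fluorescence over six one-minute reads.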
Large screens that a line does not name were inactive. The list is not random: actives were taken first. Their share in the collection is about 1.7%.

Cc1ccc(S(=O)(=O)N2CN3CCN(C3)C2)cc1	hERG WT inh -130.7, KCNH2 3.1 block -134.3
CCC1(CC)CCNC1=O	none (no result: hERG WT inh, Giardia killer, KCNH2 3.1 block, USP1 inh)
COc1ccc(CN2C(=O)NC(=O)/C(=C/c3ccc([N+](=O)[O-])s3)C2=O)cc1	USP1 inh 35.5µM
CN1CCN(c2ccc([N+](=O)[O-])c(NCC3CCCO3)c2)CC1 (centres undefined)	Coupling enz -30.8
NCCc1cc(O)c(O)cc1O	Coupling enz -57.3, USP1 inh inconclusive
C[C@@H]1O[C@@H](OC2CC(O)C3(CO)C4C(CCC3(O)C2)C2(O)CCC(C3=CC(=O)OC3)C2(C)C[C@H]4O)[C@H](O)[C@H](O)[C@H]1O (some centres undefined)	none (no result: hERG WT inh, Giardia killer, KCNH2 3.1 block, USP1 inh)
CCCSP(=S)(OCC)Oc1ccc(Cl)cc1Cl (centres undefined)	none (no result: hERG WT inh, Giardia killer, KCNH2 3.1 block, USP1 inh)
Cc1cc(OCC(=O)NC2CCS(=O)(=O)C2)c2c3c(c(=O)oc2c1)CCC3 (centres undefined)	hERG WT inh -250.3
O=Nc1c(-c2ccccc2)n(O)[n+]([O-])c1-c1ccccc1	USP1 inh inconclusive (no result: Giardia killer, Coupling enz)
CC12CCC3c4ccc(OC(=O)N(CCCl)CCCl)cc4CCC3C1CCC2O (centres undefined)	KCNH2 3.1 block -89.4 (no result: Coupling enz)
CCOC(=O)[C@]12Cc3cc(OC)ccc3[C@H]1N(Cc1ccccc1)C(=O)c1ccccc12	none (no result: Coupling enz)
COC(=O)C1=C(c2ccc(C(C)=O)cc2)C[C@@H]2CC[C@H]1N2C(=O)N1CCC(C)CC1	none (no result: Coupling enz)
CCOC(=O)Cn1cc([N+](=O)[O-])nc1[N+](=O)[O-]	Coupling enz -39.1
CCN1C(=O)NC(=O)/C(=C/c2cc(C)n(-c3sc(C)c(C)c3C#N)c2C)C1=O	Coupling enz -37.1
COc1cc2c(cc1OC)-c1c(O)c(OC)cc3c1[C@H](C2)N(C)CC3	none (no result: hERG WT inh, Giardia killer, KCNH2 3.1 block, USP1 inh)
Cc1ccc(N2C(=O)NC(=O)/C(=C\c3cc(C)n(-c4sc5c(c4C#N)CCCC5)c3C)C2=O)cc1	USP1 inh 28.2µM (no result: KCNH2 3.1 block)
CCN1/C(=C\C=C\C2=[N+](CC)c3ccccc3C2(C)C)C(C)(C)c2ccccc21	hERG WT inh -208.0, KCNH2 3.1 block inconclusive, USP1 inh 14.1µM
N#C/C(=C\c1ccc(O)c(O)c1)C(N)=S	Coupling enz -64.4 (no result: hERG WT inh, Giardia killer, KCNH2 3.1 block, USP1 inh)
CCOC(=O)[C@]12Cc3cc(C)ccc3[C@H]1N(Cc1ccccc1)C(=O)c1ccccc12	KCNH2 3.1 block -72.4 (no result: Coupling enz)
CC[C@H](C)/C=C(C)/C=C/C1=CC2=C(Cl)C(=O)[C@](C)(OC(C)=O)C(=O)C2=CO1	USP1 inh 25.1µM (no result: Coupling enz)
CCCCC/C=C\C/C=C\C/C=C\C/C=C\CCCC(=O)NCCCl	none (no result: hERG WT inh, Giardia killer, KCNH2 3.1 block, USP1 inh)
CNc1ccc2oc(C[C@@H]3OC4(CC[C@@H]3C)O[C@H](C(C)C(=O)c3ccc[nH]3)[C@H](C)C[C@H]4C)nc2c1C(=O)O (some centres undefined)	none (no result: hERG WT inh, Giardia killer, KCNH2 3.1 block, USP1 inh)
O=C1NC(=O)N(Cc2ccc(F)cc2)C(=O)/C1=C\c1ccc([N+](=O)[O-])s1	USP1 inh 28.2µM
COc1cc2c(cc1O)C[C@H]1NCCc3cc4c(c-2c31)OCO4	Coupling enz -30.9, USP1 inh inconclusive
CC(C)[C@H]1C(=O)N2CCC[C@H]2[C@]2(O)O[C@](NC(=O)[C@@H]3C=C4c5cccc6[nH]cc(c56)C[C@H]4N(C)C3)(C(C)C)C(=O)N12	Coupling enz -45.9, USP1 inh 22.4µM
CC(=O)CC(c1ccccc1)c1c(O)c2cc(O)ccc2oc1=O (centres undefined)	none (no result: hERG WT inh, Giardia killer, KCNH2 3.1 block, USP1 inh)
Cc1cc(/C=C2\C(=O)NC(=O)N(c3ccc(Cl)cc3)C2=O)c(C)n1-c1cccc(C(=O)O)c1	none
CC1=NCCc2c1[nH]c1cc(O)ccc21	USP1 inh 25.1µM
CCOc1ccc(-n2c(/C=C/c3ccccc3)nc3ccccc3c2=O)cc1	none (no result: hERG WT inh, Giardia killer, KCNH2 3.1 block, Coupling enz)
COC(=O)c1nc(-c2ccc3c(n2)C(=O)C(N)=C(OC)C3=O)c(N)c(-c2ccc(OC)c(OC)c2O)c1C	Giardia killer inconclusive, Coupling enz -36.9, USP1 inh 7.08µM
CC(C)C1C(=O)N2CCCC2[C@]2(O)O[C@@](NC(=O)[C@@H]3C=C4c5cccc6[nH]cc(c56)C[C@H]4N(C)C3)(C(C)C)C(=O)N12 (some centres undefined)	Coupling enz -34.0 (no result: hERG WT inh, Giardia killer, KCNH2 3.1 block, USP1 inh)
OC(COCc1ccc(Cl)cc1)CN1CC=C(c2ccccc2)CC1 (centres undefined)	hERG WT inh inconclusive, KCNH2 3.1 block -112.3
O=c1[nH]c(=O)n(-c2ccccc2)c(O)c1/C=C/C=Nc1ccccc1	USP1 inh inconclusive
N#C/C(=C\c1ccc(O)cc1)C(=O)O (tested in a mixture with another compound)	Giardia killer inconclusive (no result: Coupling enz)
O=C(Nc1cccc(C(=O)Nc2cc(C(=O)Nc3ccc([S+](=O)([O-])[O-])c4cc([S+](=O)([O-])[O-])cc(SOOO)c34)ccc2F)c1)Nc1cccc(C(=O)Nc2cc(C(=O)Nc3ccc([S+](=O)([O-])[O-])c4cc([S+](=O)([O-])[O-])cc([S+](=O)([O-])[O-])c34)ccc2F)c1	none (no result: hERG WT inh, Giardia killer, KCNH2 3.1 block, USP1 inh)
CCn1nc(/C=C/c2ccccc2)nc2c(=O)n(C)c(=O)nc1-2	Giardia killer -94.3, USP1 inh 1.12µM
C=C/C(=C/C(=O)C[C@H](C)C[C@@H](C)CC[C@H](O)[C@H](C)C(=O)C[C@@H](O)[C@H](C)[C@@H](C)OC(=O)C[C@@H](O)C1=C(C)C(=O)OC1=O)CC	none (no result: hERG WT inh, Giardia killer, KCNH2 3.1 block, USP1 inh)
CCOC(=O)c1c(-n2c(C)cc(/C=C3/C(=O)NC(=O)N(CC)C3=O)c2C)sc2c1CCCC2	none (no result: Coupling enz)
CCCCCCN1CCN(c2ccccc2Cl)CC1	KCNH2 3.1 block -79.4
COc1ccc(CN2C(=O)NC(=O)/C(=C\c3ccco3)C2=O)cc1	hERG WT inh inconclusive, USP1 inh inconclusive
COc1ccc(-n2c(O)c(/C=C/C=Nc3ccccc3)c(=O)[nH]c2=O)cc1	USP1 inh 31.6µM
COC(=O)C1=C(c2ccc(C(C)=O)cc2)C[C@@H]2CC[C@H]1N2C(=O)N1CCC(O)(c2ccc(Cl)cc2)CC1	hERG WT inh -114.9, KCNH2 3.1 block -87.9 (no result: Coupling enz)
CC(C)[C@@]1(NC(=O)[C@@H]2C[C@H]3c4cccc5[nH]cc(c45)C[C@@H]3N(C)C2)O[C@]2(O)[C@H]3CCCN3C(=O)CN2C1=O	none (no result: hERG WT inh, Giardia killer, KCNH2 3.1 block, USP1 inh)
COc1cc2c(cc1OC)-c1c(OC)c(OC)cc3c1C(C2)N(C)CC3 (centres undefined)	Coupling enz -41.9, USP1 inh inconclusive
c1ccc([Se]c2c(-c3ccccc3)[se]c3ccccc23)cc1	none (no result: hERG WT inh, Giardia killer, KCNH2 3.1 block, USP1 inh)
CCOC(=O)Cn1cc(C(=O)c2ccccc2F)c2ccccc21	none
C=C1C(O)C2OC3(CCC(/C=C/C(C)C4CC(C)=CC5(OC(CC(C)(O)C(=O)O)CCC5O)O4)O3)CCC2OC1C(O)CC(C)C1OC2(CCCCO2)CCC1C (centres undefined)	none (no result: hERG WT inh, Giardia killer, KCNH2 3.1 block, USP1 inh)
CC[C@@]1(O)C(=O)OCc2c1cc1n(c2=O)Cc2cc3c(O)cccc3nc2-1	none (no result: hERG WT inh, Giardia killer, KCNH2 3.1 block, USP1 inh)

Screening data from PubChem.
